Screens deposited in PubChem BioAssay by SRMLSC.
Hits are enriched below; roughly 6.8% of the tested compounds scored in any of these assays.
NADH enzymes: inhibitors of PK/LDH coupling enzymes, profiling panel, artefact control, biochemical, MLSMR library. coupled PK/LDH NADH assays, four targets. IC50, µM (series often up to 10 µM), for inactives: at the highest dose inhibition. 0.02% of 65,000 active;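 active = single-dose screening hits from any of four coupled enzyme assays that gave an IC50 when retested across doses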;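 note: the DPM-DC format reads NADH fluorescence rather than 340 nm absorbance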
Spn PMK inh: S. pneumoniae PMK inhibitors, primary screen, biochemical, mevalonate pathway, pilot trial included; inhibition, % at 10 µM; 0.49% of 65,000 active; phosphomevalonate kinase (Streptococcus pneumoniae D39); purified PMK, PK/LDH-coupled NADH absorbance 340 nm;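 active = top-ranked compounds by inhibition in the single 10 µM screen, taking a fixed number of the strongest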;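 note: 0% = full reaction with DMSO carrier and 100% = background rate without enzyme reaction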
Abs 340nm: compound light absorbance at 340 nm, profiling panel, artefact control, biochemical, MLSMR library, data from PS, PMK, MK assays; compound absorbance at 340 nm, fold over control; fold change at 10 µM; 65,000 tested, under 10 active; AID 708, 2007;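 active = at 10 µM dose, initial 340 nm absorbance at least 2 fold that of control wells; inactive = change under 2 fold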;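 note: initial absorbance extrapolated from kinetic A340 decline of NADH oxidation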
DPM-DC inhibit: S. pneumoniae DPM-DC inhibitors, primary screen, biochemical, PK/LDH-coupled NADH fluorescence. diphosphomevalonate decarboxylase (Streptococcus pneumoniae D39). purified DPM-DC. calls only at 10 µM. 0.49% of 65,000 active. AID 556, 2006;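 active = the 320 compounds with the highest percent inhibition in the single-dose primary screen, excluding strongly autofluorescent ones, cut at about 32% in these data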;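 note: kinetic rate of NADH fluorescence loss reporting ADP formed by the decarboxylase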
Autofluor 339: intrinsic fluorescence of library compounds, ex339/em460 – biochemical, MLSMR library, data from DPM-DC assay, artefact control, profiling panel; compound autofluorescence, ex339/em460 nm, NADH buffer; active compounds read high; 1 = no-compound wells, NADH background; AID 709, 2007; fluorescence fold increase at 10 µM; 5.5% of 65,000 active;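 active = at 10 µM, mean starting fluorescence two-fold or more over control wells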;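 note: signal is the first read of a kinetic run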
Spn MK inh: S. pneumoniae MK inhibitors, primary screen, biochemical, PK/LDH-coupled NADH absorbance. mevalonate kinase [Streptococcus pneumoniae D39]. inhibition, % at 10 µM. purified MK, PK/LDH-coupled NADH absorbance 340 nm. 0.48% of 65,000 active. AID 555, 2006;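 active = ranked among the strongest by inhibition in the single 10 µM screen, a fixed top-ranked set picked for dose follow-up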
An asterisk follows results filed as active; i = inactive; nt = not tested or not shown; + = active, no number.

SMILES | NADH enzymes | Spn PMK inh | Abs 340nm | DPM-DC inhibit | Autofluor 339 | Spn MK inh
C=CCn1cnc2c(c1=O)c1nc3ccccc3nc1n2/N=C/c1ccccn1 | 12.0% | 7.0 | 1.17 | i | 2.55* | 7.0
CC(C)c1ccc(NC(=O)C2C3C=CC4(CN(CCCN5CCOCC5)C(=O)C24)O3)cc1 (centres undefined) | 3.0% | 10.0 | 1.02 | i | 1.11 | 0.0
COc1cccc(OCCCCCN2CCOCC2)c1 | 1.0% | 0.0 | 1.06 | i | 1.08 | 3.0
CCN(CC)S(=O)(=O)c1ccc2[nH]cc(C(=O)NCCC3=CCCCC3)c(=O)c2c1 | 5.0% | 16.0 | 0.99 | i | 1.31 | 0.0
CN1CC(=O)NC1=NC(=O)c1ccc(Cl)c(S(=O)(=O)N2CCCCCC2)c1 | 9.0% | 28.0* | 0.99 | i | 1.06 | 0.0
Clc1ccc2nc(N3CCNCC3)nc(-c3ccccc3)c2c1 | 12.0% | 15.0 | 0.95 | nt | 2.28* | 8.0
CC1CN=C(N(C(=O)Nc2ccccc2)c2ccc(S(=O)(=O)N3CCOCC3)cc2)S1 (centres undefined) | 2.0% | 9.0 | 1.05 | i | 1.04 | 8.0
OC1(c2cccc(C(F)(F)F)c2)CCN(c2ncnc3c2[nH]c2ccc(F)cc23)CC1 | 4.0% | 1.0 | 1.06 | i | 2.54* | 7.0
C(=N\c1nccs1)/Nc1nccs1 | 6.0% | 18.0 | 1.09 | i | 1.04 | 0.0
COCCNC(=O)c1cc2c(-c3ccccc3F)nn(C)c2s1 | 7.0% | 13.0 | 0.98 | i | 2.03* | 12.0
COc1ccccc1-c1noc(-c2cccnc2)n1 | 4.0% | 9.0 | 0.98 | i | 1.07 | 10.0
CCOC(=O)C1CCCN(C(=O)c2cc3c(=O)n4cccc(C)c4nc3n2C)C1 (centres undefined) | 2.0% | 12.0 | 1.02 | nt | 3.35* | 3.0
COc1cc2[nH]c3c(=O)n(CCN4CCCCC4)cnc3c2cc1OC | 10.0% | 9.0 | 1.1 | nt | 3.63* | 11.0
COc1ccc(NC(=O)C2CCC(C)(C(=O)O)C2(C)C)cc1 (centres undefined) | 0.0% | 0.0 | 1.05 | i | 1.08 | 0.0
COC(=O)CSc1nc2sc3c(c2c(=O)n1C1CCCCC1)CCN(C)C3 | 13.0% | 3.0 | 1.07 | nt | 2.49* | 1.0
CC(C)C(OC(=O)CN1C(=O)COc2ccccc21)C(=O)NC1CCCC1 (centres undefined) | 30.0% | 14.0 | 1.03 | + | 1.16 | 14.0
CCOC(=O)N1CCN(C(=O)c2cccn3c(=O)c4sccc4nc23)CC1 | 2.0% | 1.0 | 1.1 | nt | 2.54* | 15.0
Cc1ccc(S(=O)(=O)c2cc3c(=O)n4cccc(C)c4nc3n(Cc3ccco3)c2=N)cc1C | 11.0% | 8.0 | 1 | i | 2.28* | 6.0
O=C(Nc1ccc(N2CCOCC2)cc1)Nc1ccc2nc(-c3ccco3)c(-c3ccco3)nc2c1 | 3.0% | 0.0 | 1.02 | i | 1.06 | 3.0
CCOC(=O)N1CCN(CCC(=O)Nc2ccc(OC(F)(F)F)cc2)CC1 | 6.0% | 12.0 | 0.97 | i | 1.07 | 6.0
CCOC(=O)C1=C(C)NC2=C(C(=O)CCC2)C1c1cccnc1 (centres undefined) | 10.0% | 8.0 | 1.09 | nt | 2.08* | 11.0
CC(=O)OC1=C(C#N)Cn2ccc3cccc1c32 | 7.0% | 5.0 | 1.07 | nt | 3.86* | 9.0
CCN1CCN(C(c2cccs2)C(C)NC(=O)c2cccnc2)CC1 (centres undefined) | 6.0% | 17.0 | 1.02 | i | 1.05 | 0.0
O=C(CSc1nc2ccccc2nc1SCC(=O)N1CCOCC1)N1CCOCC1 | 1.0% | 0.0 | 1.12 | i | 1.04 | 0.0
Cc1noc(C)c1CSc1cc(C)c2ccccc2n1 | 9.0% | 16.0 | 1 | i | 1.02 | 10.0
SMILES | NADH enzymes | Spn PMK inh | Abs 340nm | DPM-DC inhibit | Autofluor 339 | Spn MK inh
Cc1ccc(NC(=O)c2cc(N3CCOCC3)nc3ccccc23)cc1 | 10.0% | 7.0 | 1.03 | i | 1.55 | 12.0
Cc1[nH]n(CCC#N)c(=O)c1CC(=O)N1CCN(c2ccccc2)CC1 | 5.0% | 7.0 | 1.02 | i | 1.1 | 7.0
O=C(NCc1cccs1)c1cnc2ccccn2c1=O | 3.0% | 4.0 | 1.14 | i | 2.02* | 0.0
CCOC(=O)C1=C(C)NC(=O)C1CC(=O)Nc1ccccc1 (centres undefined) | 2.0% | 1.0 | 1.01 | i | 1.05 | 4.0
Cc1[nH]c2ccc(-c3nnc(SCC(=O)NCc4ccco4)n3Cc3ccccc3)cc2c1C | 6.0% | 17.0 | 1.03 | i | 1.1 | 0.0
Cc1ccc2cc(C#N)c(NCc3ccco3)nc2c1 | 10.0% | 11.0 | 1 | nt | 3.81* | 9.0
O=C(NCc1cccs1)C(Cc1ccccc1)n1cccc1 (centres undefined) | 2.0% | 2.0 | 0.97 | i | 1 | 12.0
c1ccc2c(c1)[nH]c1c(N3CCSCC3)ncnc12 | 10.0% | 14.0 | 0.91 | nt | 0.21 | 5.0
CC1(c2ccncc2)Nc2ccccc2-c2nc3ccccc3n21 (centres undefined) | 6.0% | 12.0 | 1.01 | i | 1.66 | 1.0
CCOC(=O)C1CCCN(C(=O)CCC(=O)Nc2ccc3nc(N4CCOCC4)cc(C)c3c2)C1 (centres undefined) | 9.0% | 10.0 | 1.04 | nt | 4.73* | 8.0
CC(C)OC(=O)CC(=O)c1sc2nc3c(cc2c1N)CN(C)CC3 | 12.0% | 19.0 | 1.06 | nt | 4.84* | 4.0
CCCOc1ccccc1-c1nc2c([nH]1)c(=O)[nH]c(=O)n2C | 4.0% | 5.0 | 1.13 | nt | 3.72* | 2.0
COc1cc(-c2cc3nc(C)c(C)c(=O)n3[nH]2)cc(OC)c1OC | 4.0% | 4.0 | 1.01 | i | 2* | 0.0
CCn1c(Cc2ccc(OC)cc2)nnc1SCC(=O)Nc1cccc(C(=O)OC)c1 | 3.0% | 10.0 | 1.01 | i | 1 | 3.0
Nc1nc(N)c2nc(-c3ccccc3)c(N)nc2n1 | 3.0% | 8.0 | 1 | nt | 2.46* | 6.0
Cc1ccc(N2CCn3c2nc2c3c(=O)n(CCc3ccccc3)c(=O)n2C)cc1 | 10.0% | 18.0 | 1.03 | i | 2.39* | 9.0
CCOc1ccc2[nH]c(=O)c(CN(Cc3ccco3)Cc3nnnn3Cc3ccccc3)cc2c1 | 4.0% | 1.0 | 1.06 | i | 2.01* | 9.0
Cc1nc2scc(-c3ccco3)c2c(=O)n1/N=C/N(C)C | 1.0% | 5.0 | 1 | i | 1.12 | 0.0
O=C(CN1C(=O)CSC1=O)c1ccccc1 | 5.0% | 14.0 | 1 | i | 1.16 | 2.0
